Source: PubChem (National Center for Advancing Translational Sciences (NCATS))
An excerpt weighted towards active compounds, which were near 7.3% of everything screened.
Luc counter – Counterscreen for Luciferase (Kinase-Glo TM) Inhibition | Kinase-Glo luciferase, ATP luminescence, 8 min | Luciferin 4-monooxygenase (Photuris pensylvanica), Q27757 | Potency, µM (series often up to 38.3 µM), most hits filed as inhibitors | 0.28% of 200,000 active; also: nearly all actives have a fitted effect of over 60% in size
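Light output from Kinase-Glo luciferase with luciferin and 10 uM ATP in 50 mM imidazole pH 7.2, KCl, MgCl2, Tween 20, BSA; compound pin-delivered, 8-min ambient incubation, then luminescence read.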
NPC1 prom act – qHTS Assay for NPC1 Promoter Activators. Huh7 NPC1 promoter luciferase reporter, 24 h. Potency, µM (highest dose often 9.22 µM), usual class: activators. 2.4% of 320,000 active; also: nearly all actives have a fitted effect of over 60% in size
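Stably transfected Huh7 (NPC1 promoter→luciferase), 1500 cells/well in Opti-MEM + 10% FBS, 2 h settle, then compound 24 h at 37 °C. Luminescence after 10 min with Amplite reagent.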
FLuc modulator – qHTS profiling assay for firefly luciferase inhibitor/activator using purifed enzyme and Km concentrations of substrates (counterscreen for miR-21 project). Luciferin 4-monooxygenase (Photinus pyralis), P08659. 6.9% of 360,000 active. AID 588342, 2011. Potency, µM (highest dose often 57.5 µM), usual class: inhibitors. purified FLuc, Km substrates, luminescence inhibition; also: nearly all actives have a fitted effect of over 55% in size
Target sequence (P08659 whole entry, looked up): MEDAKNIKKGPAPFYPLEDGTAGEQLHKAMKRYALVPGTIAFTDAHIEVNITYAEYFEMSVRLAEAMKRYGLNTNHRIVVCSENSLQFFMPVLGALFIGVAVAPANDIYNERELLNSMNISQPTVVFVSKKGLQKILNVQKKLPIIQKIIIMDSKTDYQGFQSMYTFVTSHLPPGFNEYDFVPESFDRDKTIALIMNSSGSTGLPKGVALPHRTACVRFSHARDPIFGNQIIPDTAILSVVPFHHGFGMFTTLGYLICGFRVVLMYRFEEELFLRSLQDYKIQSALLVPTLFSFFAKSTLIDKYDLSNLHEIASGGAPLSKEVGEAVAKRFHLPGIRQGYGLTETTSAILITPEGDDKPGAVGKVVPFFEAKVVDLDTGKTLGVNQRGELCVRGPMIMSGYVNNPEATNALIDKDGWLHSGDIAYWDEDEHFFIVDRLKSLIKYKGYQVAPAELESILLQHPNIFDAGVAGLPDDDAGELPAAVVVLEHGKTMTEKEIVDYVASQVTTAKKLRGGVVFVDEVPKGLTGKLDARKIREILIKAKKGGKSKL
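Purified P. pyralis luciferase, 10 nM final, with Km-level 10 uM D-luciferin and 10 uM ATP in 50 mM Tris acetate pH 7.5, 10 mM Mg acetate, 0.01% Tween-20, 0.05% BSA; 6-point qHTS titration about 60 µM downward; luminescence read.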
Rab9 prom act – qHTS Assay for Rab9 Promoter Activators; 2.8% of 320,000 active; Potency, µM (top dose mostly 9.22 µM), hits mostly activators; AID 485297, 2010; Huh7 Rab9 promoter-luciferase reporter, luminescence, 24 h; also: nearly all actives have a fitted effect of over 60% in size
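Cells were plated at 1500 per well in reduced-serum medium with 10% FBS and left 2 h. Compound in DMSO was then added for 24 h at 37 °C. Reporter signal was read by luminescence after 10 min with luciferase detection reagent.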
SMN2 splice enh – qHTS Assay for Enhancers of SMN2 Splice Variant Expression | HEK293 SMN2-luciferase splicing reporter, luminescence, 30-36 h | 2.8% of 210,000 active | AID 1458, 2008 | Potency, µM (highest dose often 46.1 µM), most hits filed as activators; also: nearly all actives have a fitted effect of over 55% in size
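qHTS luciferase splicing reporter: luminescence rises when SMN2 exon 7 is included in transfected HEK293 cells. Compound exposure lasted 30-36 h at 37C, with 4.5 mM final sodium butyrate as control, followed by a ONE-Glo read.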
ELG1 genotox – qHTS screen for small molecules that induce genotoxicity in human embryonic kidney (HEK293T) cells expressing luciferase-tagged ELG1; HEK293T ELG1-luciferase reporter, luminescence, 16 h; Potency, µM (titrated, usually from 46 µM), usual class: activators; 1.3% of 330,000 active; AID 504466, 2011; also: nearly all actives have a fitted effect of over 60% in size
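Cells (2,000/well) expressing the ELG1-luciferase fusion are dosed by pin tool and kept 16 hr at 37 °C, 5% CO2. Signal comes from ONE-Glo luciferase reagent after 30 min at room temperature.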
Each line names hits and unclear results; the compound was inactive in the other large screens. Calls follow the shape of the dose curve; as a rule, active = well fitted curve in the direction sought with a large enough effect; inconclusive = small, poorly fitted or top-dose-only effect, or another doubt; inactive = no such curve, though single readings can be large; an effect the other way counts as inactive or inconclusive.

Cc1cc2ncc(-c3ccc(Cl)cc3)cn2n1	NPC1 prom act 3.5µM, FLuc modulator 2.7µM, Rab9 prom act 1.4µM, SMN2 splice enh 11µM, ELG1 genotox inconclusive
Cc1cc(C)nc(SCC(=O)c2ccc(F)cc2)n1	none (no result: Luc counter, SMN2 splice enh)
O=C(NNC(=O)c1ccc(F)cc1F)c1ccc2c(c1)OCO2	FLuc modulator inconclusive, Rab9 prom act 3.16µM, SMN2 splice enh inconclusive, ELG1 genotox inconclusive
O=[N+]([O-])c1ccc(Sc2cccc[n+]2[O-])c2nonc12	FLuc modulator 4.8µM (no result: Luc counter, SMN2 splice enh)
Cc1ccc(-c2nn(-c3ccccc3)cc2/C=C/C(=O)O)o1	FLuc modulator 24µM
CC(C)c1ccc(/C=N/NC(=O)c2c(Cl)cnn2C)cc1	NPC1 prom act 3.2µM, FLuc modulator 0.67µM, Rab9 prom act 2.8µM, SMN2 splice enh 8.9µM, ELG1 genotox 18µM
Cc1nn(CCCC(=O)Nc2cccc(F)c2)c(=O)c2c1sc1ccccc12	FLuc modulator 15µM (no result: Luc counter, NPC1 prom act, Rab9 prom act, SMN2 splice enh, ELG1 genotox)
Cc1ccc(S(=O)(=O)N(C)C)cc1NC(=O)COC(=O)/C=C/c1ccc2c(c1)OCO2	FLuc modulator 21µM
O=C(Nc1ccc2c(c1)oc1ccc(S(=O)(=O)N3CCCC3)cc12)C1CC1	none
CC(C)CCNc1ncnc2c1nnn2Cc1ccccc1	none (no result: Luc counter, SMN2 splice enh)
Cc1cccc(NC(=O)COc2cccc3c(=O)n(C)ccc23)c1C	none (no result: Luc counter, NPC1 prom act, Rab9 prom act, SMN2 splice enh, ELG1 genotox)
Cc1nc(C)c(-c2nnc(-c3ccc(C(C)(C)C)cc3)o2)cc1C(=O)NN	FLuc modulator 23.9µM
COc1cc(N=Nc2cccc(S(N)(=O)=O)c2)c2ccccc2c1N	FLuc modulator 19µM, SMN2 splice enh inconclusive, ELG1 genotox inconclusive
COc1ccc(C(=S)N2CCOCC2)cc1OC(=O)c1ccc(C)cc1	none (no result: Luc counter, SMN2 splice enh)
COc1ccccc1C(=O)Nc1ccc2c(c1)OCCO2	NPC1 prom act 3.16µM, FLuc modulator 7.57µM, Rab9 prom act 1.78µM, SMN2 splice enh 12.6µM, ELG1 genotox inconclusive
COc1ccc(NC(=O)/C(C#N)=C\c2cc(C)n(-c3ccc(Oc4ccc([N+](=O)[O-])cn4)cc3)c2C)cc1	none
COc1ccc(C(=O)Nc2cc(Cl)ccc2OC(=O)c2ccc(OC)cc2)cc1	NPC1 prom act 3.55µM, FLuc modulator inconclusive, Rab9 prom act inconclusive, ELG1 genotox inconclusive
COc1ccc(C(=O)Nc2ccc(C(=O)N3CCCCC3)cc2)cc1OC	FLuc modulator 23.9µM (no result: Luc counter, SMN2 splice enh)
Fc1cccc(Cl)c1CN1CCN(c2nc3ccccc3s2)CC1	NPC1 prom act 2.51µM, FLuc modulator 5.36µM, Rab9 prom act 2.51µM, ELG1 genotox 14.6µM (no result: Luc counter, SMN2 splice enh)
CCCOc1cccc(C(=O)Nc2cccc(NC(=O)c3ccco3)c2)c1	FLuc modulator 16.9µM
CC(C)n1cc(/C=N\NC(=O)c2cc3c(ccc4ccccc43)o2)c2ccccc21	FLuc modulator inconclusive
O=C(c1cc(-c2cccc(Cl)c2)on1)N1CCCC1	NPC1 prom act 4µM, FLuc modulator 13µM, Rab9 prom act 2.8µM, ELG1 genotox 18µM (no result: Luc counter, SMN2 splice enh)
O=C(Nc1ccc2c(c1)OCCO2)c1cccc(Br)c1	NPC1 prom act 1.26µM, FLuc modulator 1.07µM, Rab9 prom act 1.41µM, ELG1 genotox 2.59µM (no result: Luc counter, SMN2 splice enh)
Cc1cc(C)c(S(=O)(=O)c2ccccc2)c(OC(=O)c2ccc(Cl)cc2Cl)n1	none
COc1ccc(CC(=O)NNS(=O)(=O)c2ccccc2[N+](=O)[O-])cc1	none (no result: Luc counter, SMN2 splice enh)
c1csc(-c2nnc(-c3ccc(N4CCOCC4)cc3)o2)c1	NPC1 prom act 0.35µM, FLuc modulator 1.2µM, Rab9 prom act 0.63µM, SMN2 splice enh 1.3µM, ELG1 genotox 1.3µM
COc1ccccc1Nc1cc(C(=O)N2CCc3ccccc3C2)c2ccccc2n1	FLuc modulator inconclusive
COc1ccc(C2C3=C(CCCC3=O)Nc3nc(-c4cc(OC)c(OC)c(OC)c4)nn32)cc1OC (stereo not drawn)	SMN2 splice enh 8.9µM, ELG1 genotox 21µM
CC(C)NC(=O)COc1ccc(S(=O)(=O)N2CCCC2)cc1	none (no result: Luc counter, SMN2 splice enh)
